In PubChem BioAssay (EPA / NIEHS):
Results filed as inconclusive are left out. Activity calls are given as the source filed them. Rule for the calls, unless noted: active = hit-call score of the fitted dose curve at least 0.9, where 1 is the maximum; inconclusive = response in the unintended direction; inactive = score below 0.9.

Experiments:
[1] = Tanguay_ZF_120hpf_JAW_legacy: (Legacy) Oregon State University Tanguay Lab 120 Hour Post-fertilization zebrafish Assay for Jaw Malformation (AID 2283638);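 for AC50: active means more embryos with jaw malformation than DMSO controls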
Outline: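 Binary jaw-malformation call at 120 hpf by brightfield microscopy. Embryos (Tropical 5D strain, chorion removed at 4 hpf) were dosed statically at 6 hpf, one per well, at 28C with 0.64% DMSO. Embryos that died were not scored.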

[2] = Tanguay_ZF_120hpf_OTIC_legacy: (Legacy) Oregon State University Tanguay Lab 120 Hour Post-fertilization zebrafish Assay for Otic Vesicle Malformation (AID 2283639)
Outline: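 Statically exposed wild-type 5D zebrafish embryos, kept sealed and dark at 28C through 120 hours post fertilization, were examined by brightfield microscopy for otic vesicle defects. Responses were recorded as present or absent and analysed relative to DMSO.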

[3] = Tanguay_ZF_120hpf_PE_legacy: (Legacy) Oregon State University Tanguay Lab 120 Hour Post-fertilization zebrafish Assay for Pericardial Edema (AID 2283640);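 for AC50: potency for increased incidence of pericardial edema versus DMSO baseline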
Outline: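 Scoring was binary, by brightfield microscopy at 120 hpf, and skipped where mortality occurred. Wild-type embryos were kept under sealed, foil-covered static exposure at 28C in 0.64% (vol/vol) DMSO.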

[4] = Tanguay_ZF_120hpf_BRAI_legacy: (Legacy) Oregon State University Tanguay Lab 120 Hour Post-fertilization zebrafish Assay for Brain Malformation (AID 2283641)
Outline: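 Binary brightfield scoring of brain malformation at 120 hpf in Tropical 5D larvae held under static exposure at 28C (0.64% v/v DMSO), non-mortality endpoints skipped if dead. Positive control: 5uM trimethyltin chloride; fit versus DMSO.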

[5] = Tanguay_ZF_120hpf_SOMI_legacy: (Legacy) Oregon State University Tanguay Lab 120 Hour Post-fertilization zebrafish Assay for Somite Malformation (AID 2283647)
Outline: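 Binary somite-defect scoring at 120 hpf, omitted for embryos that died, in wild-type (Tropical 5D) zebrafish with chorion removed by pronase at 4 hpf; static exposure began 6 hpf, single embryos per well, 28C, 0.64% DMSO; fitted positive versus DMSO.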

[6] = Tanguay_ZF_120hpf_PFIN_legacy: (Legacy) Oregon State University Tanguay Lab 120 Hour Post-fertilization zebrafish Assay for Pectoral Fin Malformation (AID 2283648);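 note: each larva judged yes or no for fin defect by brightfield with dead larvae skipped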
Outline: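 Pectoral fin malformation was recorded as a binary endpoint at 120 hpf in wild-type Tropical 5D larvae, which had been dechorionated and exposed statically from 6 hpf at 28C in 0.64% DMSO. Dead embryos were excluded.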

[7] = Tanguay_ZF_120hpf_CFIN_legacy: (Legacy) Oregon State University Tanguay Lab 120 Hour Post-fertilization zebrafish Assay for Caudal Fin Malformation (AID 2283649)
Outline: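 Binary brightfield scoring of caudal fin defects at 120 hpf after static, light-shielded exposure at 28C from 6 hpf. Tropical 5D embryos, chorion removed with pronase at 4 hpf, final DMSO 0.64%.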

[8] = Tanguay_ZF_120hpf_PIG_legacy: (Legacy) Oregon State University Tanguay Lab 120 Hour Post-fertilization zebrafish Assay for Pigmentation Malformation (AID 2283650)
Outline: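 Pigment malformation recorded as a binary call at 120 hpf in zebrafish (Tropical 5D) exposed singly from 6 hpf after pronase dechorionation. Static, sealed, 28C exposure, 0.64% DMSO; mortality excludes scoring; positive-direction fit against DMSO.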

[9] = Tanguay_ZF_120hpf_CIRC_legacy: (Legacy) Oregon State University Tanguay Lab 120 Hour Post-fertilization zebrafish Assay for Circulatory Malformation (AID 2283651)
Outline: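 Embryos are dechorionated at 4 hpf, plated one per well at 6 hpf, then held under static exposure at 28C until 120 hpf. Malformations are recorded as binary calls; mortality excludes other endpoints.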

[10] = read-out: kallikrein-3 (KLK3), KLK3 (gene 354); experiment: LTEA_HepaRG_KLK3: Life Technologies and Expression Analysis (LTEA) Assay for kallikrein-3 (KLK3) using HepaRG (AID 2283652; active = hit-call score of the fitted dose curve at least 0.9, where 1 is the maximum; inactive = score below 0.9); conditions: mRNA level, 48 h; actives raise or lower the signal
Outline: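 KLK3 transcript levels were measured by TaqMan qRT-PCR with normalisation to three housekeeping genes. HepaRG cultures received chemicals for 48 h at up to 100 uM (half-log, 8 points, 0.5% DMSO vehicle), fitted in both directions against DMSO.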

CCNc1nc(N)nc(Cl)n1
outcome [1]: inactive
outcome [2]: inactive
outcome [3]: inactive
outcome [4]: inactive
outcome [5]: inactive
outcome [6]: inactive
outcome [7]: inactive
outcome [8]: inactive
outcome [9]: inactive

O=C(c1ccc(O)cc1O)c1ccc(O)cc1O
outcome [1]: inactive
outcome [2]: inactive
outcome [3]: inactive
outcome [4]: inactive
outcome [5]: inactive
outcome [6]: inactive
outcome [7]: inactive
outcome [9]: inactive

CCSC(=O)N(CC(C)C)CC(C)C
outcome [1]: inactive
outcome [2]: inactive
outcome [3]: inactive
outcome [4]: inactive
outcome [5]: inactive
outcome [6]: inactive
outcome [7]: inactive
outcome [8]: inactive

C#CCOC(=O)[C@@H](C)Oc1ccc(Oc2ncc(Cl)cc2F)cc1
outcome [1]: inactive
outcome [2]: inactive
outcome [3]: inactive
outcome [5]: inactive
outcome [8]: inactive

C[C@]12C[C@H](O)[C@H]3[C@@H](CCC4=CC(=O)CC[C@@]43C)[C@@H]1CC[C@@H]2C(=O)CO
outcome [1]: inactive
outcome [2]: inactive
outcome [3]: inactive
outcome [5]: inactive
outcome [7]: inactive
outcome [8]: inactive
outcome [9]: inactive

O=C(Nc1ccc([N+](=O)[O-])cc1Cl)c1cc(Cl)ccc1O
outcome [1]: inactive
outcome [2]: inactive
outcome [3]: inactive
outcome [6]: inactive
outcome [7]: inactive
outcome [8]: inactive

CCCOC(=O)c1ccc(C(=O)OCCC)nc1
outcome [1]: inactive
outcome [2]: inactive
outcome [3]: inactive
outcome [6]: inactive
outcome [8]: inactive

CCOC(=O)COc1cc(-n2ncc(C(F)(F)F)c(C)c2=O)c(F)cc1Cl
outcome [2]: inactive
outcome [3]: inactive
outcome [5]: inactive
outcome [6]: inactive
outcome [7]: inactive
outcome [8]: inactive
outcome [9]: inactive

CC(=O)S[C@@H]1CC2=CC(=O)CC[C@]2(C)[C@H]2CC[C@@]3(C)[C@@H](CC[C@@]34CCC(=O)O4)[C@H]12
outcome [1]: inactive
outcome [2]: inactive
outcome [6]: inactive
outcome [7]: inactive
outcome [8]: inactive
outcome [9]: inactive

COC(=O)CSc1cc(N=c2sc(=O)n3n2CCCC3)c(F)cc1Cl
outcome [1]: inactive
outcome [3]: inactive
outcome [4]: inactive
outcome [6]: inactive
outcome [8]: inactive
outcome [9]: inactive

c1ccc(Nc2ccccc2)cc1
AC50 [1]: 20.7 µM (active)
AC50 [3]: 36.1 µM (active)
AC50 [4]: 10.2 µM (active)
outcome [5]: inactive
outcome [6]: inactive
outcome [7]: inactive
outcome [8]: inactive

CCCOC(=O)NCCCN(C)C
outcome [1]: inactive
outcome [3]: inactive
outcome [4]: inactive
outcome [5]: inactive
outcome [6]: inactive
outcome [7]: inactive
outcome [8]: inactive
outcome [9]: inactive

CC(C)(C)[C@@H](O)[C@@H](Cc1ccc(Cl)cc1)n1cncn1
outcome [1]: inactive
AC50 [3]: 45.9 µM (active)
outcome [4]: inactive
outcome [5]: inactive
outcome [6]: inactive
outcome [7]: inactive
outcome [8]: inactive
outcome [9]: inactive

CCCCOC(=O)[C@@H](C)Oc1ccc(Oc2ccc(C(F)(F)F)cn2)cc1
outcome [2]: inactive
outcome [3]: inactive
outcome [4]: inactive
outcome [5]: inactive
outcome [6]: inactive

c1ccc2[nH]c(-c3cscn3)nc2c1
outcome [1]: inactive
outcome [2]: inactive
outcome [4]: inactive
outcome [6]: inactive
outcome [8]: inactive
outcome [9]: inactive

CCOC(=O)c1ccc(O)cc1
outcome [1]: inactive
outcome [3]: inactive
outcome [4]: inactive
outcome [6]: inactive
outcome [7]: inactive
outcome [8]: inactive
outcome [9]: inactive

CCCCOC(=O)C(C)Oc1ccc(Oc2ccc(C(F)(F)F)cn2)cc1 (centres undefined)
outcome [1]: inactive
outcome [2]: inactive
outcome [3]: inactive
outcome [5]: inactive
outcome [6]: inactive
outcome [8]: inactive
outcome [9]: inactive

C#C[C@]1(O)CC[C@H]2[C@@H]3CCC4=CC(=O)CC[C@@H]4[C@H]3CC[C@@]21CC
outcome [1]: inactive
outcome [2]: inactive
outcome [4]: inactive
outcome [5]: inactive
outcome [7]: inactive
outcome [8]: inactive

C=CCOC(Cn1ccnc1)c1ccc(Cl)cc1Cl (centres undefined)
AC50 [1]: 3.98 µM (active)
outcome [3]: inactive
outcome [6]: inactive
outcome [7]: inactive

C[C@]12CC[C@@H]3c4ccc(O)cc4C[C@@H](CCCCCCCCCS(=O)CCCC(F)(F)C(F)(F)F)[C@H]3[C@@H]1CC[C@@H]2O (some centres undefined)
outcome [1]: inactive
outcome [2]: inactive
outcome [4]: inactive
outcome [5]: inactive
outcome [6]: inactive
outcome [8]: inactive
outcome [9]: inactive

N[C@@H](Cc1cc(I)c(Oc2ccc(O)c(I)c2)c(I)c1)C(=O)O
AC50 [1]: 0.00171 µM (active)
outcome [3]: inactive
outcome [5]: inactive
outcome [6]: inactive
outcome [7]: inactive
AC50 [8]: 0.00051 µM (active)
outcome [9]: inactive

CCCCC(CC)COC(=O)c1ccccc1C(=O)O (centres undefined)
outcome [1]: inactive
outcome [3]: inactive
outcome [4]: inactive
outcome [8]: inactive
outcome [9]: inactive

CCCN(CCC)C(=O)SCC
outcome [1]: inactive
outcome [3]: inactive
outcome [4]: inactive
outcome [5]: inactive
outcome [6]: inactive
outcome [7]: inactive
outcome [8]: inactive

COC(=O)c1ccc(I)cc1S(=O)(=O)NC(=O)Nc1nc(C)nc(OC)n1
outcome [3]: inactive
outcome [4]: inactive
outcome [5]: inactive
outcome [6]: inactive
outcome [7]: inactive
outcome [8]: inactive
outcome [9]: inactive

CN(C)C(=O)Nc1ccc(Cl)c(Cl)c1
outcome [2]: inactive
outcome [3]: inactive
outcome [4]: inactive
outcome [5]: inactive
outcome [6]: inactive
outcome [7]: inactive
outcome [8]: inactive
outcome [9]: inactive

CCCCCCC(C)OC(=O)COc1nc(F)c(Cl)c(N)c1Cl (centres undefined)
outcome [2]: inactive
outcome [3]: inactive
outcome [4]: inactive
outcome [5]: inactive
outcome [6]: inactive
outcome [9]: inactive

CSC(=O)c1cccc2nnsc12
outcome [1]: inactive
outcome [3]: inactive
outcome [4]: inactive
outcome [5]: inactive
outcome [6]: inactive
outcome [7]: inactive
outcome [8]: inactive
outcome [9]: inactive

COC(=O)c1ccccc1C(=O)O
outcome [1]: inactive
outcome [3]: inactive
outcome [4]: inactive
outcome [5]: inactive
outcome [7]: inactive
outcome [8]: inactive
outcome [9]: inactive
outcome [10]: inactive

OB(O)O
outcome [1]: inactive
outcome [3]: inactive
outcome [4]: inactive
outcome [5]: inactive
outcome [6]: inactive
outcome [7]: inactive
outcome [8]: inactive
outcome [9]: inactive

Oc1ccc(C(c2ccc(O)cc2)C(Cl)(Cl)Cl)cc1
AC50 [1]: 117 µM (active)
outcome [3]: inactive
outcome [4]: inactive
AC50 [5]: 86.3 µM (active)
outcome [6]: inactive
outcome [7]: inactive
AC50 [8]: 202 µM (active)
AC50 [9]: 202 µM (active)
